The record followed here is PubChem BioAssay (NCATS).

SMILES strings stand for the structures. Inconclusive results are not listed. Values without a mark were called inactive. Activity calls are given as the source filed them. The call rests on the fitted dose curve; in most records, active means well fitted inhibition curve with a large enough effect; inconclusive means small, poorly fitted or top-dose-only effect; inactive means flat fitted curve, though single readings scatter.
On the % scale 0 is the no-effect control and ±100 the full control effect; potency means the concentration at half of the fitted maximal effect.

Chain of Voltage-gated inwardly rectifying potassium channel KCNH2 (Homo sapiens) (Q12809 whole entry, looked up): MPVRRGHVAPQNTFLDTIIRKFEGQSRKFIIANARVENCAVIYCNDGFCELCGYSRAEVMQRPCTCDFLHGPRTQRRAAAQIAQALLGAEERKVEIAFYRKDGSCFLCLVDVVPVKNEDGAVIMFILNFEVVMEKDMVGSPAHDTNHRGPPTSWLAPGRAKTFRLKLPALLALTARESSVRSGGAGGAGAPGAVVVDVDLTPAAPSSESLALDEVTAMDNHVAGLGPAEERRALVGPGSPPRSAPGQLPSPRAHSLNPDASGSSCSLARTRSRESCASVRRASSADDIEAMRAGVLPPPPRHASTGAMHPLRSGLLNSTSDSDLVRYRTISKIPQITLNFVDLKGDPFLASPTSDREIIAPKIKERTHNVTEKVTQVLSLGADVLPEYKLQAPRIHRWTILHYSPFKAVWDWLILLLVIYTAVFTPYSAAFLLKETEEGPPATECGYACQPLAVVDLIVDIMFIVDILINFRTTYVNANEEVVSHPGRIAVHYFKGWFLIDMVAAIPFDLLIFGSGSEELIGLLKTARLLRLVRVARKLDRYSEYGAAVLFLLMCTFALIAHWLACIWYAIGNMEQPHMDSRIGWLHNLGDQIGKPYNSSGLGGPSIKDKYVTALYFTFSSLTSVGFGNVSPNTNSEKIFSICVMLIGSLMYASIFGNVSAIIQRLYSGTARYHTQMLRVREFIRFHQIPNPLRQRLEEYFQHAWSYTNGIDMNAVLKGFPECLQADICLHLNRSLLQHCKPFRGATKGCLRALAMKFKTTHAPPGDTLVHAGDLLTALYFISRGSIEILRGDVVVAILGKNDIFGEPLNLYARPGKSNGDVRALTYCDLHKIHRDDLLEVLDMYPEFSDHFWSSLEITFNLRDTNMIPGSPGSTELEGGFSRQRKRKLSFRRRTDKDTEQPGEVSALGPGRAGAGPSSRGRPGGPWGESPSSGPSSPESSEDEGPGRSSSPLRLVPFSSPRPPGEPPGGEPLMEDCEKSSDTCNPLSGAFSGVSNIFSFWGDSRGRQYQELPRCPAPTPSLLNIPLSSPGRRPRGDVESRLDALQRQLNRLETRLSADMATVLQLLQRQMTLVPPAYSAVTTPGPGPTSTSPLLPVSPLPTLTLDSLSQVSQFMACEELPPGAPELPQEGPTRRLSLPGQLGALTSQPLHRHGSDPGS

This test concerns the target Voltage-gated inwardly rectifying potassium channel KCNH2 (Homo sapiens) (UniProt Q12809). The test can be described thus: qHTS Assay for Small Molecule Inhibitors of the Human hERG Channel Activity (AID 588834).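 Further: lower thallium flux fluorescence means stronger hERG block; nearly all actives have a fitted effect of over 50% in size.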 On activity change, negative = inhibition: top concentration of the series differs between compounds. The conditions noted are these: U2OS BacMam hERG, FluxOR thallium flux fluorescence; series mostly up to 92.2 µM; activity change, negative = inhibition: at the top concentration. An excerpt: NIH Chemical Genomics Center [NCGC]
National Institutes of Environmental Health Sciences [NIEHS]
National Toxicology Program [NTP]
We have developed a 1536-well cell-based assay for quantitative high throughput screening (qHTS) to determine in vitro hERG channel blockage as a measure of cardio toxicity with small molecules. This particular assay uses the U2OS cell line which is derived from human osteosarcoma.
NCGC Assay Protocol Summary:
HERG assay (FluxORTM thallium flux assay) was initially developed by Invitrogen/Molecular Probes, and then miniaturized into 1536-well plate in a homogeneous format by NCGC. This assay measures the activity of potassium channel using thallium dye (FluxOR) flux as surrogate measurement for potassium into the cells with a FDSS-7000 kinetic plate reader (Hamamatsu Corp., Hamamatsu City, Japan). The hERG ion channel is transduced into mammalian cells (U2OS) using a baculovirus (Bacmam) construct harboring the hERG K+ ion channel. So far we screened LOPAC1280 library (Sigma), the NTP collection of 1408 compounds, and the NCGC Pharmaceutical Collection (NPC), in which many well defined HERG blockers are present. The rank order potencies of many of these compounds are similar to that of other HERG assays (membrane potential, Rb+ flux, patch clamp, etc). This quick and homogeneous assay is also found to be sensitive, specific, and robust.
Using the FluxORTM thallium flux assay, the activity of potassium channel using thallium dye (FluxOR) flux as surrogate measurement for potassium into the cells was measured in the U2OS cell line transduced with hERG K+ ion channel using a baculovirus (Bacmam) using Opti-MEM medium (Invitrogen) containing 2% fetal calf serum (FCS, HyCone) following loading buffer addition, compound treatment for around 10 minutes and finally adding stimulation buffer. The assay was performed in black clear Kalypsys 1536-well plates. In the screen, Astemizole was used as positive controls. Library compounds were measured for their ability to cause hERG channel blockage in the cell line, as reflected by a decrease in fluorescence intensity, in a concentration-dependent manner. […] AC50 values were determined from concentration-response data modeled with the standard Hill equation.
qHTS protocol for hERG-U2OS cellular assay
[Step] [Parameter] [Value] [Description]
1. Day 1: Replace medium in 70-80% confluent T225 flask with 2.5 mL of hERG-BacMam virus plus 12.5 mL of phosphate buffered saline (PBS) (corresponding roughly to a multiplicity of infection ratio of 100 virus particles/cell)
2. Incubation: 4 hrs @ room Temperature in Dark
3. Reagent; Remove virus; wash once with 25 ml DPBS
4. Reagent; 35 ml culture medium
5. Incubation; 37 °C overnight
6. Day2: Reagent; 3 uL; 2000 U2OS cells/well
7. Time; 4 hr; 37 °C incubation
8. Loading buffer; 1 uL; 0.7X;
9. Incubation: 1hr @ RT in Dark.
12. Time; 10min; 37 °C incubation
13. Read fluorescence Intensity on FDSS for 10 Sec with 1 sec interval
14. Reagent; 1 uL; stimulation buffer
15. Read fluorescence Intensity on FDSS for 2 min with 1 sec interval
16. Detection; Fluorescence Intensity; FDSS
A general note: qHTS replaces the single test concentration by a dilution series.
Take `OCC(CBr)(CBr)CBr`: the “activity change, negative = inhibition” value was -3.4%. `O=[N+]([O-])c1ccc(F)cc1F`: the “activity change, negative = inhibition” value was 1.1%. Still for that read-out and setting: the figure for `c1cc2c3c(c1)ccc1cccc(c13)C2` is 45.8%. The same measure, in the same setting: to `O=C(Cl)c1ccc([N+](=O)[O-])cc1` belongs 0.239%; to `CC(/C=C/C=C(C)/C=C/C(=O)O)=C\C=C\C=C(C)\C=C\C=C(C)\C=C\C(=O)O`, -0.464%; to `O=C1c2ccccc2C(=O)C1(O)O`, 12.7%. As to `c1ccc2c(c1)ccc1ccccc12`, the “activity change, negative = inhibition” value is 47.9%.

Take `CC(=O)OC1CC(C)OC(C)O1` (stereo not given): the “activity change, negative = inhibition” value was 1.76%. Regarding `CCN(CC)c1ccc2c(C)cc(=O)oc2c1`, the “activity change, negative = inhibition” value is -15%. In the case of `O=C(OCc1ccccc1)c1ccccc1O`, the Potency is 39.8 µM (active). For `CC(C)S`, the “activity change, negative = inhibition” value was 1.24%.

Turning to `Clc1nc2ccccc2nc1Cl`, the “activity change, negative = inhibition” value was 38.6%. Same read-out and setting: the figure for `S=C(NC1CCCCC1)NC1CCCCC1` is 1.53%; for `O=C=Nc1ccc(Cl)c(Cl)c1` it is -10.2%; for `CCCCC(CC)COP(=O)(OCC(CC)CCCC)OCC(CC)CCCC` (stereo not given) it is -2.36%. As to `O=Nc1ccc(Nc2ccccc2)cc1`, the “activity change, negative = inhibition” value is 1.36%. Turning to `CC(=O)CC(=O)Nc1ccccc1`, the “activity change, negative = inhibition” value is 2.12%.

Consider `COc1ccc(C)cc1N`, for which the “activity change, negative = inhibition” value is 4.72%. In the case of `O=[N+]([O-])c1ccccc1Nc1ccccc1`, the Potency is 35.5 µM (active). In the case of `CCCCC(CC)COC(=O)COc1ccc(Cl)cc1Cl` (stereo not given), the “activity change, negative = inhibition” value was -21.5%.

For the molecule `O=C(O)c1ccc([N+](=O)[O-])cc1`, the “activity change, negative = inhibition” value was 5.52%. `Nc1ccc2c(c1)C(=O)c1ccccc1C2=O`: the “activity change, negative = inhibition” value is 0.746%.

For the molecule `O=C1OC(=O)c2ccccc21`, the “activity change, negative = inhibition” value is 3.62%.

For the molecule `Cc1cc2nc(N)sc2cc1C`, the “activity change, negative = inhibition” value is 3.39%. In the case of `Cc1cccnc1`, the “activity change, negative = inhibition” value is -1.58%. Turning to `COc1cc(-c2ccc(N=C=O)c(OC)c2)ccc1N=C=O`, the “activity change, negative = inhibition” value is 14.6%.

For `Oc1c(Cl)cc(Cl)c(Cl)c1Cl`, the “activity change, negative = inhibition” value was 4.54%.

For `CCCC(=O)OC(=O)CCC`, the “activity change, negative = inhibition” value is 6.76%. `CC(=O)Nc1cccc(C)c1`: the “activity change, negative = inhibition” value is 5.94%. Regarding `c1ccncc1`, the “activity change, negative = inhibition” value is 10.4%. The same measure, in the same setting: to `O=CC(=O)c1ccccc1` belongs -1.94%; to `NC(=O)c1ccc([N+](=O)[O-])cc1`, 10.2%. `C1CCCNCC1`: the “activity change, negative = inhibition” value is 4.34%. Same read-out and setting: the figure for `Nc1ccc(-c2ccc(N)c(O)c2)cc1O` is 0.974%; for `Cc1ccc(N)cc1[N+](=O)[O-]` it is 1.26%. For `NC(=O)Nc1nc2ccccc2[nH]1`, the “activity change, negative = inhibition” value is -2.72%.

For the molecule `O=[N+]([O-])c1cccc(I)c1`, the “activity change, negative = inhibition” value is 9.9%. In the case of `CC(=O)OC(C(=O)c1ccccc1)c1ccccc1` (stereo not given), the “activity change, negative = inhibition” value is 6.79%. As for `Cc1cc(=O)oc2cc(O)cc(O)c12`, the “activity change, negative = inhibition” value was 6.73%. With `Oc1ccc(O)c2c(O)cccc12`, the “activity change, negative = inhibition” value was 1.12%.
